In the library only some 7.9% were active in any assay of this set; here they are far more common.
MCF10A rerep = induces DNA re-replication in MCF 10a normal breast cells; Potency, µM (highest dose often 46.1 µM), usual class: activators; MCF 10A DNA re-replication, Hoechst nuclear intensity, 48 h; hit rate 2.9% among 350,000; note: nearly all actives have a fitted effect of over 50% in size
HT1080NT lethal = kills 2HG-producing HT-1080-NT fibrosarcoma cells; Potency, µM (highest dose often 46.1 µM), most hits filed as cytotoxic; HT-1080-NT fibrosarcoma viability, CellTiter-Glo ATP luminescence, 48 h; AID 686970; hit rate 1.6% among 360,000;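 note: NT is the 2HG producing partner of a matched IDH1 knockdown line; nearly all actives have a fitted effect of over 55% in size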
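Luminescent CellTiter-Glo readout after 48 hours of compound exposure at 37 degrees C defined viability of HT-1080-NT cells. Activity was normalized to DMSO wells and cell-free media wells; concentration-response curves were fitted and assigned curve classes.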
KB-3-1 cytotox = kills parental KB-3-1 adenocarcinoma cells. KB-3-1 viability, CellTiter-Glo ATP luminescence, 72 h. Potency, µM (series often up to 46.1 µM), most hits filed as cytotoxic. hit rate 1.4% among 400,000; note: nearly all actives have a fitted effect of over 60% in size
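Cells are dispensed, compounds pinned in, plates held at 37 °C for 72 h, then CellTiter-Glo is added and luminescence read after 10 minutes. Cell line: parental KB-3-1 in phenol-red-free DMEM, 10% FBS.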
SW480 rereplic = inducers of DNA re-replication in SW480 colon cancer cells. AID 624297. SW480 DNA re-replication, Hoechst DNA content imaging, 48 h. hit rate 1.8% among 340,000. Potency, µM (series often up to 46.1 µM), actives largely listed as activators; note: nearly all actives have a fitted effect of over 55% in size
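Readout is total intensity of Hoechst-stained nuclei, excited at 405 nm and collected at 500-530 nm. Compound treatment lasted 48 hr at 37 C in 5% CO2 before staining.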
KB-V1 cytotox = KB-V1 MDR subline cytotoxicity; hit rate 3.4% among 400,000; Potency, µM (top dose mostly 46.1 µM), usual class: cytotoxic; KB-V1 MDR cells viability, CellTiter-Glo, 72 h; note: nearly all actives have a fitted effect of over 60% in size
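Cells of the MDR subline KB-V1 are plated, dosed with compound at multiple concentrations, and incubated 72 h at 37 degrees C; CellTiter-Glo is then added and luminescence read after 10 min.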
HT1080 IDH1KD tx = toxicity to HT-1080 IDH1 knockdown cells (counter line); HT-1080 IDH1 knockdown viability, ATP luminescence, 48 h; Potency, µM (highest dose often 46.1 µM), actives largely listed as cytotoxic; hit rate 2% among 360,000
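Assay cells: HT-1080 with IDH1 knockdown, 750 per well, RPMI/5% FBS. Exposure: 48 h at 37 °C following 2 h pre-incubation. Read: CellTiter-Glo luminescence; fitted concentration-response, curve class assigned.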
Numbers stand for hits; [ ] = dose if it differs, or a comment. Calls come from the whole dose curve; as a rule, active = well fitted curve in the direction sought with a large enough effect; inconclusive = small, poorly fitted or top-dose-only effect, or another doubt; inactive = no such curve, though single readings can be large; an effect the other way counts as inactive or inconclusive.

Screening COc1ccc(C2CC(c3ccccc3OC(C)=O)=NN2C(C)=O)cc1 (stereo not given) returned MCF10A rerep inactive, HT1080NT lethal inactive, KB-3-1 cytotox inconclusive, SW480 rereplic 16µM, KB-V1 cytotox inconclusive and HT1080 IDH1KD tx inactive.
Screening COc1ccc(-c2cc(=O)n(-c3ccc([N+](=O)[O-])cc3)[nH]2)cc1 returned MCF10A rerep 16.4µM, HT1080NT lethal inconclusive, KB-3-1 cytotox inconclusive, SW480 rereplic inactive, KB-V1 cytotox inactive and HT1080 IDH1KD tx inconclusive.
Screening O=C(CN(C(=O)c1csnn1)c1cccc2ccccc12)NCc1ccc(F)cc1 returned MCF10A rerep inactive, HT1080NT lethal inactive, KB-3-1 cytotox inactive, SW480 rereplic inconclusive, KB-V1 cytotox inactive and HT1080 IDH1KD tx inactive.
`Cc1nc2c(-c3ccc(F)cc3)c(C)nn2c(C)c1CCC(=O)N1CCC(Cc2ccccc2)CC1` gave MCF10A rerep 20.6µM, HT1080NT lethal inactive, KB-3-1 cytotox inconclusive, SW480 rereplic inactive, KB-V1 cytotox inactive and HT1080 IDH1KD tx inactive.
Screening Cc1nc(C)n(CC(O)COc2ccc3c(c2)CCC3)n1 (stereo not given) returned MCF10A rerep inactive, HT1080NT lethal inactive, KB-3-1 cytotox inactive, SW480 rereplic inactive, KB-V1 cytotox inactive and HT1080 IDH1KD tx inactive.
O=C(NCC(c1ccco1)N1CCCCC1)c1ccc(COc2ccc(Cl)cc2)cc1 (stereo not given) was read as MCF10A rerep inconclusive, HT1080NT lethal 18µM, KB-3-1 cytotox inconclusive, SW480 rereplic inconclusive, KB-V1 cytotox inactive and HT1080 IDH1KD tx inconclusive.
For O=[N+]([O-])c1cc([N+](=O)[O-])c(N2CCCCCC2)cc1NCCO the results were MCF10A rerep inactive, HT1080NT lethal inactive, KB-3-1 cytotox inactive, SW480 rereplic inactive, KB-V1 cytotox 9.2µM and HT1080 IDH1KD tx inconclusive.
For Cc1cccc(N(CC(=O)NC(C)C)C(=O)c2ccc(N3CCCC3)nc2)c1 the results were MCF10A rerep inactive, HT1080NT lethal inactive, KB-3-1 cytotox inactive, SW480 rereplic inactive, KB-V1 cytotox inactive and HT1080 IDH1KD tx inactive.
`COc1ccc(CN(C)CC(O)COC(c2ccc(OC)cc2)c2ccc(OC)cc2)cc1` (stereo not given) gave MCF10A rerep inconclusive, HT1080NT lethal 20.6µM, KB-3-1 cytotox inactive, SW480 rereplic inconclusive, KB-V1 cytotox inconclusive and HT1080 IDH1KD tx inconclusive.
CN1CCN(c2ccccc2NC(=O)c2c(F)cccc2F)CC1 was read as MCF10A rerep inactive, HT1080NT lethal inactive, KB-3-1 cytotox inactive, SW480 rereplic inactive, KB-V1 cytotox inactive and HT1080 IDH1KD tx inactive.
Screening Cc1ccc2nc3nc(NCC4CCCO4)c(C(=O)NC4CCCC4)cc3c(=O)n2c1 (stereo not given) returned MCF10A rerep 2.6µM, HT1080NT lethal inactive, KB-3-1 cytotox inactive, SW480 rereplic inactive, KB-V1 cytotox inactive and HT1080 IDH1KD tx inactive.
`CCOC(=O)Cc1ccc(NC(=O)N2CCSc3ccccc32)cc1` gave KB-3-1 cytotox inactive and KB-V1 cytotox inactive.
Screening N#CC1=CN(Cc2ccccc2)C=C(/C=N/Nc2ccccc2)C1 returned MCF10A rerep inconclusive, HT1080NT lethal inconclusive, KB-3-1 cytotox inconclusive, SW480 rereplic inactive, KB-V1 cytotox inactive and HT1080 IDH1KD tx inconclusive.
Screening COc1ccccc1CN(C)C(=O)c1cc(C)nc2ccccc12 returned MCF10A rerep inconclusive, HT1080NT lethal inactive, KB-3-1 cytotox inconclusive, SW480 rereplic inactive, KB-V1 cytotox inconclusive and HT1080 IDH1KD tx inactive.
Screening O=C(Nc1ccc2c(c1)OCCO2)c1cccc2nc3ccccc3nc12 returned MCF10A rerep inconclusive, HT1080NT lethal inactive, KB-3-1 cytotox inconclusive, SW480 rereplic inactive, KB-V1 cytotox 6.51µM and HT1080 IDH1KD tx inactive.
Screening CC(C)C[C@H]1CNC(=O)C(=O)N1C[C@H](Cc1ccc(O)cc1)NC(=O)Cc1ccccc1 returned HT1080NT lethal inactive, KB-3-1 cytotox inactive, KB-V1 cytotox inactive and HT1080 IDH1KD tx inactive.
For N#CC1=C(N)Oc2cc3ccccc3cc2C1c1cccs1 (stereo not given) the results were MCF10A rerep inconclusive, HT1080NT lethal inconclusive, KB-3-1 cytotox 10µM, SW480 rereplic inconclusive, KB-V1 cytotox inactive and HT1080 IDH1KD tx inconclusive.
`CCc1c(C)nc2cc(-c3ccc(OC)c(OC)c3)nn2c1NCC1CC1` gave MCF10A rerep 21µM, HT1080NT lethal inactive, KB-3-1 cytotox inconclusive, SW480 rereplic inactive, KB-V1 cytotox 5.2µM and HT1080 IDH1KD tx inactive.
`Cc1ccc(Cn2cc(/C=N/NC(=O)Cc3nnc(NC(=O)c4ccc(C)cc4)s3)c3ccccc32)cc1` gave MCF10A rerep inactive, HT1080NT lethal inactive, KB-3-1 cytotox inactive, SW480 rereplic inactive, KB-V1 cytotox inactive and HT1080 IDH1KD tx inactive.
`CCn1cc(C(=O)N[C@H](C(=O)O)C(C)C)c(=O)c2cc3c(cc21)OCO3` gave MCF10A rerep inactive, HT1080NT lethal inactive, KB-3-1 cytotox inactive, SW480 rereplic inactive, KB-V1 cytotox inactive and HT1080 IDH1KD tx inactive.
`COc1ccc(/C=C/C(=O)Nc2cc(C)nn2-c2nc3ccccc3n2Cc2cccc([N+](=O)[O-])c2)cc1` gave MCF10A rerep inactive, HT1080NT lethal inactive, KB-3-1 cytotox inconclusive, SW480 rereplic inconclusive, KB-V1 cytotox inconclusive and HT1080 IDH1KD tx inactive.
For O=C(NCCc1ccccc1)N1CCCC(CNS(=O)(=O)Cc2ccccc2)C1 (stereo not given) the results were MCF10A rerep inactive, HT1080NT lethal inactive, KB-3-1 cytotox inactive, SW480 rereplic inactive, KB-V1 cytotox inconclusive and HT1080 IDH1KD tx inactive.
For Cc1c(CN2CCCCC2C)c(=O)n(-c2ccccc2)n1C (stereo not given) the results were MCF10A rerep inactive, HT1080NT lethal inactive, KB-3-1 cytotox inactive, SW480 rereplic inactive, KB-V1 cytotox inactive and HT1080 IDH1KD tx inactive.
`COc1ccc(N(C)S(=O)(=O)c2cccc3cccnc23)c(OC)c1` gave MCF10A rerep 8.2µM, HT1080NT lethal 11µM, KB-3-1 cytotox inconclusive, SW480 rereplic 21µM, KB-V1 cytotox inconclusive and HT1080 IDH1KD tx 8.9µM.
`CC(NC(=O)COC(=O)c1cn(-c2ccccc2)nc1-c1cccs1)c1ccccc1` (stereo not given) gave MCF10A rerep inconclusive, HT1080NT lethal inactive, KB-3-1 cytotox inactive, SW480 rereplic inactive, KB-V1 cytotox 21µM and HT1080 IDH1KD tx inactive.
`O=C(CSc1ccc(-c2cccnc2)nn1)Nc1ccc(F)c(F)c1` gave MCF10A rerep inactive, HT1080NT lethal inconclusive, KB-3-1 cytotox inactive, SW480 rereplic inactive, KB-V1 cytotox 9.2µM and HT1080 IDH1KD tx inactive.

From PubChem BioAssay
